CtBP-E1A inh – blocks the CtBP interaction with E1A | AlphaScreen GST-E1A/His-CtBP binding, 1536-well; active compounds read low | activity change, % (test concentration not listed) | 340,000 tested, 0.49% active | AID 651724; in the data active = activity change below about -65%; inconclusive = mostly about -30% to -63%; also: % is scaled to controls: 0 for no effect and ±100 for the full control effect
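Homogeneous bead-based format: GST-tagged E1A captured on glutathione donor beads, His-tagged CtBP on nickel acceptor beads; compounds precede bead addition by 2 h at 37 °C.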
Six1-Eya2 inh – Six1/Eya2 interaction inhibition; Q15475+O00167; AlphaScreen GST-Six1/His-Eya2 binding, biochemical; active compounds read low; activity change, % (concentration not given with the values); 360,000 tested, 0.56% active; AID 651725; in the data active = activity change below about -65%; inconclusive = mostly about -30% to -63%; also: % is scaled to controls: 0 for no effect and ±100 for the full control effect
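GST-Six1 + His-Eya2 (5X stock: 250/500 nM); Tris pH 8.0, 300 mM NaCl, 0.05% BSA, 0.02% Tween 20; GSH donor/Ni acceptor beads; 1 h 37 °C dark; AlphaScreen readout.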
BAZ2B block – BAZ2B (human) inhibition. Potency, µM (titrated, usually from 114 µM), inactives show at the highest dose activity change, negative = inhibition, usual class: inhibitors. 360,000 tested, 4.4% active. AID 504333. AlphaScreen BAZ2B-H3K14Ac peptide displacement. Q9UIF8; also: potency is read from the fitted curve at half-maximal effect; % is scaled to controls: 0 for no effect and ±100 for the full control effect; nearly all actives have a fitted effect of over 60% in size
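Compounds, titrated to a top concentration of 110 uM, were incubated 30 min at room temperature with preformed BAZ2B/acetyl-K14 H3 peptide complex (50 nM each). Proximity signal was measured by AlphaScreen after 20 min with beads.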
JMJD2A Tudor – inhibitors of human JMJD2A Tudor domain; AlphaScreen JMJD2A-Tudor / H3K4me3 peptide binding; Potency, µM (titrated, usually from 114 µM), inactives show at the highest dose activity change, negative = inhibition, actives largely listed as inhibitors; 390,000 tested, 4.4% active; AID 504339; also: potency is read from the fitted curve at half-maximal effect; % is scaled to controls: 0 for no effect and ±100 for the full control effect; nearly all actives have a fitted effect of over 50% in size
G9a inh – blocks human histone lysine methyltransferase G9a. Q96KQ7. G9a H3K9 monomethylation, AlphaScreen, 2 h. Potency, µM (top dose mostly 102 µM), without a hit: at the highest dose activity, negative = inhibition, hits mostly inhibitors. 350,000 tested, 8.8% active; also: potency is read from the fitted curve at half-maximal effect; % is scaled to controls: 0 for no effect and ±100 for the full control effect; nearly all actives have a fitted effect of over 75% in size
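Signal arises when biotinylated H3K9 peptide, once monomethylated, bridges streptavidin donor and antibody-captured acceptor beads. Enzyme at 20 nM was preincubated 15 min with test compounds; peptide 500 nM and SAM 20 uM then reacted for 2 h.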
HP1b binding inh – HP1-beta chromodomain-methylated histone interaction inhibition; P83916; AlphaScreen HP1-beta / biotin-H3K9me3 peptide binding; Potency, µM (top dose mostly 114 µM), inactives show top-dose activity change, negative = inhibition, hits mostly inhibitors; 390,000 tested, 0.56% active; also: potency is read from the fitted curve at half-maximal effect; nearly all actives have a fitted effect of over 70% in size
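Compound inhibition of the preformed complex between 50 nM HP1-beta and 50 nM biotinylated H3K9me3 peptide was read by AlphaScreen. Buffer was PBS pH 7.4 with 0.01% Tween-20. Incubations ran 30 min at room temperature, with 10 ug/mL donor/acceptor beads.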
* hit, by the source's call; ? = inconclusive; nt = no result shown; [ ] = dose if it differs, or a comment. An excerpt weighted towards active compounds, which were near 10% of everything screened. Unless noted, calls follow the shape of the dose curve; as a rule, active = well fitted inhibition curve with a large enough effect; inconclusive = small, poorly fitted or top-dose-only effect; inactive = no such curve, though single readings can be large or run the other way.

SMILES | CtBP-E1A inh | Six1-Eya2 inh | BAZ2B block | JMJD2A Tudor | G9a inh | HP1b binding inh
COc1ccc(NC(=O)c2c(NCc3ccc(C)o3)sc3c2CCCCC3)c(OC)c1 | nt | nt | 18% | 50µM* | 13%[59 µM] | -17%
CN(C)S(=O)(=O)N(CC(=O)Nc1ccc(Br)cc1F)c1ccccc1 | nt | nt | 14% | 12% | -2%[59 µM] | 34%
Cc1ccccc1OCCCCCCN1CCNCC1 | -2 | 0 | nt | -27% | nt | -4%
CCOc1ccccc1NC(=O)CSC1=NN2CCCC(=O)N=C2S1 | 4 | -5 | -37% | 1% | 40µM* | 18%
Cn1c(SCc2ccc(C#N)cc2)nnc1-c1ccccc1 | 4 | -2 | -8% | -6% | ? | 27%
CCN(CC)c1ccc(/C=N/NC(=O)c2ccccn2)cc1 | -5 | -2 | -12% | -20% | 11%[59 µM] | 46%
CCCC(=O)Oc1c(Sc2ccc(C)cc2)c(C)nn1-c1ccccc1 | nt | nt | 37% | -6% | 2µM* | 89%
COCCN(C(=O)CSc1nnc(C)n1Cc1ccccc1)c1c(N)n(CC(C)C)c(=O)[nH]c1=O | 2 | 12 | -15% | 79µM* | 3% | -3%
S=c1[nH]nc(Cc2ccc(Cl)cc2)n1-c1ccc2c(c1)OCCO2 | nt | -2 | ? | ? | nt | 8%
CC(=NNS(=O)(=O)c1ccc([N+](=O)[O-])cc1)c1ccc(C)cc1 | -3 | -4 | nt | -32% | nt | ?
C/C(=N\NC(=S)Nc1cccc(C)c1)c1cc2ccccc2o1 | 15 | -16 | ? | 25µM* | 35µM* | ?
COc1ccc(NC(=O)C(=O)NCCc2csc(-c3ccc(Cl)cc3)n2)cc1OC | nt | nt | -2% | 0% | 8%[59 µM] | 23%[57 µM]
O=C1C2C3C=CC(C4CC34)C2C(=O)N1/N=C/c1ccc([N+](=O)[O-])s1 (centres undefined) | -1 | 6 | 8% | -4%[57.1 µM] | 26%[59 µM] | 32%
CN(CCN(C)c1nc(-c2cccs2)nc2ccccc12)C(=O)OC(C)(C)C | nt | nt | nt | 10% | nt | 62%
Cc1ccc(CCNS(=O)(=O)c2ccc(C)cc2)cc1 | -5 | 4 | 3% | 32% | 4% | 51%
CCCC12CN3CC(CCC)(CN(C1)C3c1ccco1)C2=O (centres undefined) | 3 | 13 | -17% | -15% | nt | -4%
O=C1CCN(N=Nc2cccc(Cl)c2)N1 | nt | nt | ? | nt | 0.79µM* | nt
Cc1n[nH]c(C)c1Sc1ccccc1N=Cc1cc([N+](=O)[O-])ccc1O | nt | nt | 4% | nt | 10µM* | nt

Bioassay records as filed in PubChem.
